PubChem BioAssay (NCATS)
“And” between values parts separate entries of the source, which are not always exact repeats. Equal values may be shown once. Records with an inconclusive call do not appear. The source made the active and inactive calls. Calls follow the shape of the dose curve; as a rule, active = well fitted curve in the direction sought with a large enough effect; inconclusive = small, poorly fitted or top-dose-only effect, or another doubt; inactive = no such curve, though single readings can be large; an effect the other way counts as inactive or inconclusive.

How the values were obtained:
[1] = biological target: Cellular tumor antigen p53 (Homo sapiens) (UniProt P04637); test: Primary qHTS for small molecule compounds that upregulate eGFP-tagged delta133p53alpha (in N-terminal) cells. (AID 2060322); conditions: NCI-H358 eGFP-delta133p53alpha fluorescence, 24 h; activation: stronger effect = higher value;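 also: cells pre-induced with doxycycline then dosed without doxycycline; series mostly up to about 56 µM; 0% = DMSO vehicle and 100% = reference activator; nearly all actives have a fitted effect of over 75% in size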
Cellular tumor antigen p53 (Homo sapiens), sequence (P04637 whole entry, looked up): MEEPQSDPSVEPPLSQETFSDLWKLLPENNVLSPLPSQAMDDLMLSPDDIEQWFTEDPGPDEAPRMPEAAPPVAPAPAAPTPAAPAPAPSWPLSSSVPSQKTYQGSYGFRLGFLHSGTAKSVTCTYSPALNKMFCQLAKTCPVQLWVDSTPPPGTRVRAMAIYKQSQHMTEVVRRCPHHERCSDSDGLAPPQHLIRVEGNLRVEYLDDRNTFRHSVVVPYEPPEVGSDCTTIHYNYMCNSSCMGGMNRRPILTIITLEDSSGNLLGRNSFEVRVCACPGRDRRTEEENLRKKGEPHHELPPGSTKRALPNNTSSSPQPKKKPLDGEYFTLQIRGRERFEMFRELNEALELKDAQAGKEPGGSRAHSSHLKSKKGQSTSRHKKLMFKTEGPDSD
Summary of the method: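 NCI-H358 cells pre-induced 24 h with 10 ng/ml doxycycline for eGFP-delta133p53alpha, plated dox-free and exposed 24 h at 37C to titrated compounds. Fixed, Hoechst-stained; gated GFP peak intensity by laser scanning cytometry, normalized to DMSO (0%) and 57.5 uM 5-azacytidine (100%).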

[2] = biological target: Aldehyde dehydrogenase, mitochondrial (Homo sapiens) (UniProt P05091); test: qHTS for Inhibitors of the Aldehyde Dehydrogenase Family (ALDH2) Primary screen (AID 2061308);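 also: plate controls were vehicle for no effect and reference inhibitor for full effect; nearly all actives have a fitted effect of over 55% in size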
[3] = biological target: Retinaldehyde dehydrogenase 3 (Homo sapiens) (UniProt P47895); test: qHTS for Inhibitors of the Aldehyde Dehydrogenase Family (ALDH1A3) Validation screen (AID 2061312); also: % is scaled to controls: 0 for no effect and ±100 for the full control effect; nearly all actives have a fitted effect of over 45% in size
[4] = biological target: Retinaldehyde dehydrogenase 3 (Homo sapiens) (UniProt P47895); test: qHTS for Inhibitors of the Aldehyde Dehydrogenase Family (ALDH1A3) Primary screen (AID 2061315);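 also: plate controls were DMSO vehicle for no effect and reference inhibitor for full effect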

Clc1ccc(OCC2=NCCN2)cc1Cl
inactive: activation [1] -0.955% | Potency [2] | Potency [3] | Potency [4]

CCOC(=O)C1(CCc2ccccc2)CCN(Cc2ccc(NC(C)=O)cc2)CC1
inactive: activation [1] -12.4% | Potency [2] | Potency [3] | Potency [4]

Cc1c(Cl)cccc1S(=O)(=O)Nc1nc(CC(=O)N2CCN(C)CC2)cs1
inactive: activation [1] -6.21% | Potency [2] | Potency [3] | Potency [4]

COC1(C[S@@](=O)c2ccccc2)CCN(CCc2c[nH]c3ccc(F)cc23)CC1
inactive: activation [1] -6.68% | Potency [2] | Potency [3] | Potency [4]

CC(=O)N(C)c1cccc(-c2ccnc3c(C(=O)c4cccs4)cnn23)c1
inactive: activation [1] -3.13% and 5.73% | Potency [2] | Potency [3] | Potency [4]

CN1CCCCC1Cn1cc(C(=O)c2cc([N+](=O)[O-])ccc2I)c2ccccc21 (centres undefined)
inactive: activation [1] 23.9% | Potency [2] | Potency [3] | Potency [4]
